Growth inhibition data for 40 compounds are collected here from PubChem BioAssay (NCI).

Compounds without any hit were thinned out: in the full panel of roughly 79,000, 15% have a hit. Calls of active or inactive are those of the source. No stated cut-off is given here; in the data, active means growth inhibition above about 70%; inactive means the rest. Where a SMILES comes first, the peptide text is derived from it. The star is where a group is joined. Cbz = O=C(OCc1ccccc1)*

One assay can be described thus: NCI Yeast Anticancer Drug Screen. Data for the sgs1 mgt1 strain (AID 161).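 Further: 0% = growth of cultures given vehicle only.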 The conditions noted are these: S. cerevisiae sgs1 mgt1 strain, at 50.0 µM, stronger effect = higher value. In outline:
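Inhibition of yeast growth, normalised to vehicle-treated controls, is reported for a strain bearing genetic alterations in DNA damage repair.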
For `Cn1c(-c2ccccc2)cc(=O)cc1-c1ccccc1`, the growth inhibition is -10.2% (inactive).
The same measure, in the same setting: then `C1CCC(CCC2CCCC[N-]2)[N-]C1.[I][Co][I]` (stereo not given), with 47% (inactive).
`CCCCCn1cnc2cc(N3CCOCC3)c([N+](=O)[O-])cc2c1=O`: the growth inhibition is 5.75% (inactive).
The same measure, in the same setting: then `CN(C)C(=N)N=C(N)N`, with -27.6% (inactive).
`CC(=O)Oc1c2oc3cc(O)c(O)cc3c2c(OC(C)=O)c2oc3cc(O)c(O)cc3c12`: the growth inhibition was -1.15% (inactive).
The same measure, in the same setting: the same measure for `OCC(O)C(O)C(O)C(Sc1ccccc1)Sc1ccccc1` (stereo not given): 7.4% (inactive); for `Cn1c(C(N)=O)cc(=O)n1-c1ccc([N+](=O)[O-])cc1`: 4.45% (inactive); for `N/N=C/c1ccc2ccccc2n1`: -17.4% (inactive).
On to `Brc1ccc(Nc2ccc(Br)cc2Br)c(Br)c1`, for which the growth inhibition is 16.6% (inactive).
On the same count and under the same terms, the same measure for `CN(C)c1ccc(C=Nc2ccc3c(c2)C(N2CCOCC2)c2ccccc2-3)cc1` (stereo not given): -38.1% (inactive); for `Cc1cc2c3c(c1)CCCN3CCC2`: -9.85% (inactive).
The same measure, in the same setting: the same measure for `c1ccc(B2O[C@H]3CCCC[C@@H]3O2)cc1`: -1.3% (inactive); for `CCNCC(=O)Nc1ccccc1C(=O)OCC`: 0.2% (inactive).
For the compound `CC1CCOC(/C=C/c2ccccc2)O1` (stereo not given), the growth inhibition is 5.7% (inactive).
Consider `CCCC(=O)OCC1OC2OC(C)(C)OC2C2OC(C)(C)OC12` (stereo not given), for which the growth inhibition was 10.8% (inactive).
Same read-out and setting: then `C=C(CC)C(=O)c1ccc(OCC(=O)O)c(Cl)c1Cl`, with 16.6% (inactive); and `N#CCCNCCNCCC#N`, with -18.1% (inactive).
As to `C[N+]([O-])(C/C=C/c1ccccc1)c1ccccc1` (stereo not given), the growth inhibition was -2.65% (inactive).
Take `O=c1onc2c3ccccc3ncn12`: the growth inhibition is -21.2% (inactive).
On the same count and under the same terms, the same measure for `CC(C(=O)O)n1c(=O)ssc1=O` (stereo not given): 1.3% (inactive); for `CCOC(=O)CCC(NC(=O)c1ccc([N+](=O)[O-])cc1)C(=O)OCC` (stereo not given): -7.3% (inactive).
For the compound `COc1cc(-c2cc(=O)c3c(O)c(OC)c(OC)cc3o2)ccc1O`, the growth inhibition is -28.5% (inactive).
Still for that read-out and setting: the same measure for `CC(=O)c1cc2c(cc1C)CCCC2(C)C`: -2.4% (inactive); for `CN(C)CC1CC=CCC1CN(C)C` (stereo not given): -5.6% (inactive).
The same measure, in the same setting: the same measure for `O=C(CC(=O)N1N=C(N(c2ccccc2)c2ccccc2)CC1c1ccccc1)Nc1ccccc1` (stereo not given): -2.1% (inactive); for `CC(O)C(NC(=O)C(Cc1ccc(O)cc1)NC(=O)OCc1ccccc1)C(=O)O` (stereo not drawn) (Cbz-Tyr-Thr-OH; configuration not given here): -2.05% (inactive); for `BrC1(Br)C2CC/C=C/CCCCC21` (stereo not given): 20.9% (inactive).
Take `C=C1CCC/C(=N\Nc2ccc([N+](=O)[O-])cc2[N+](=O)[O-])C12CCCC2`: the growth inhibition was -4.65% (inactive).
Still for that read-out and setting: then `CC(=O)Oc1cccc(/C=C/C(=O)O)c1`, with 22.9% (inactive); and `Cc1ccc2c(ccc3ccccc32)n1`, with 60% (inactive); and `COc1cccc(C2c3cc4c(cc3OC(C)(OC)C2C)OCO4)c1` (stereo not given), with 21.4% (inactive).
For `O=C(c1nc2ccccc2[nH]1)N1CCN(c2ccccc2)CC1`, the growth inhibition is -9% (inactive).
On to `O=C(O)c1ccc(CS(=O)c2ccccc2)c([N+](=O)[O-])c1` (stereo not given), for which the growth inhibition was -1.45% (inactive).
As for `Nc1ccc2ccccc2c1[N+](=O)[O-]`, the growth inhibition was 37.6% (inactive).
In the case of `O/N=C1/CCCCC1NO` (stereo not given), the growth inhibition is -32.2% (inactive).
The same measure, in the same setting: the same measure for `N#CCCOC1C(OCCC#N)C(OCCC#N)C(OCCC#N)C(OCCC#N)C1OCCC#N` (stereo not given): 8% (inactive).
With `COC1=C(c2c[nH]c3ccc(CC=C(C)C)cc23)C(=O)C(OC)=C(c2c[nH]c3ccc(CC=C(C)C)cc23)C1=O`, the growth inhibition is 13.6% (inactive).
As to `CCCCCCC#CC(=O)OCCCC`, the growth inhibition was 6.05% (inactive).
On the same count and under the same terms, then `CCc1ccc2c(c1)C(C)(CC)CCC2C` (stereo not given), with -16.4% (inactive); and `CCCCCCCCC(C)(C)O`, with -1.25% (inactive).

The nature of the next assay: NCI Yeast Anticancer Drug Screen. Data for the cln2 rad14 strain (AID 165).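 Further: 0% = growth equal to vehicle treated cultures.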 The conditions noted are these: S. cerevisiae cln2 rad14 strain, at 50.0 µM, stronger effect = higher value. The method in brief: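 cln2 rad14 yeast strain; compound exposure; growth inhibition read vs vehicle controls.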
As for `Cn1c(-c2ccccc2)cc(=O)cc1-c1ccccc1`, the growth inhibition was -1.25% (inactive).
As for `C1CCC(CCC2CCCC[N-]2)[N-]C1.[I][Co][I]` (stereo not given), the growth inhibition is -3% (inactive).
Still for that read-out and setting: then `CCCCCn1cnc2cc(N3CCOCC3)c([N+](=O)[O-])cc2c1=O`, with 8.2% (inactive); and `CN(C)C(=N)N=C(N)N`, with -1.8% (inactive).
On the same count and under the same terms, the same measure for `CC(=O)Oc1c2oc3cc(O)c(O)cc3c2c(OC(C)=O)c2oc3cc(O)c(O)cc3c12`: -5.45% (inactive); for `OCC(O)C(O)C(O)C(Sc1ccccc1)Sc1ccccc1` (stereo not given): 8.3% (inactive).
Same read-out and setting: the same measure for `Cn1c(C(N)=O)cc(=O)n1-c1ccc([N+](=O)[O-])cc1`: 3.8% (inactive); for `N/N=C/c1ccc2ccccc2n1`: -1.75% (inactive); for `Brc1ccc(Nc2ccc(Br)cc2Br)c(Br)c1`: 11.6% (inactive).
With `CN(C)c1ccc(C=Nc2ccc3c(c2)C(N2CCOCC2)c2ccccc2-3)cc1` (stereo not given), the growth inhibition was -5.3% (inactive).
For the compound `Cc1cc2c3c(c1)CCCN3CCC2`, the growth inhibition was -30.9% (inactive).
With `c1ccc(B2O[C@H]3CCCC[C@@H]3O2)cc1`, the growth inhibition is 12.8% (inactive).
In the case of `CCNCC(=O)Nc1ccccc1C(=O)OCC`, the growth inhibition is -22.5% (inactive).
Take `CC1CCOC(/C=C/c2ccccc2)O1` (stereo not given): the growth inhibition is 30.1% (inactive).
Same read-out and setting: then `CCCC(=O)OCC1OC2OC(C)(C)OC2C2OC(C)(C)OC12` (stereo not given), with 8.55% (inactive).
Turning to `C=C(CC)C(=O)c1ccc(OCC(=O)O)c(Cl)c1Cl`, the growth inhibition is 16.1% (inactive).
On the same count and under the same terms, the same measure for `N#CCCNCCNCCC#N`: -68.2% (inactive); for `C[N+]([O-])(C/C=C/c1ccccc1)c1ccccc1` (stereo not given): 5.45% (inactive); for `O=c1onc2c3ccccc3ncn12`: -11.4% (inactive).
In the case of `CC(C(=O)O)n1c(=O)ssc1=O` (stereo not given), the growth inhibition was -9.25% (inactive).
`CCOC(=O)CCC(NC(=O)c1ccc([N+](=O)[O-])cc1)C(=O)OCC` (stereo not given): the growth inhibition is -86.5% (inactive).
The same measure, in the same setting: then `COc1cc(-c2cc(=O)c3c(O)c(OC)c(OC)cc3o2)ccc1O`, with -22.1% (inactive).
On to `CC(=O)c1cc2c(cc1C)CCCC2(C)C`, for which the growth inhibition was -1.5% (inactive).
Still for that read-out and setting: the same measure for `CN(C)CC1CC=CCC1CN(C)C` (stereo not given): -15.7% (inactive); for `O=C(CC(=O)N1N=C(N(c2ccccc2)c2ccccc2)CC1c1ccccc1)Nc1ccccc1` (stereo not given): 8.3% (inactive); for `CC(O)C(NC(=O)C(Cc1ccc(O)cc1)NC(=O)OCc1ccccc1)C(=O)O` (stereo not drawn) (Cbz-Tyr-Thr-OH; configuration not given here): -35.8% (inactive).
On to `BrC1(Br)C2CC/C=C/CCCCC21` (stereo not given), for which the growth inhibition is -1.85% (inactive).
The same measure, in the same setting: the same measure for `C=C1CCC/C(=N\Nc2ccc([N+](=O)[O-])cc2[N+](=O)[O-])C12CCCC2`: -11.6% (inactive); for `CC(=O)Oc1cccc(/C=C/C(=O)O)c1`: 3.75% (inactive); for `Cc1ccc2c(ccc3ccccc32)n1`: -4.4% (inactive).
As to `COc1cccc(C2c3cc4c(cc3OC(C)(OC)C2C)OCO4)c1` (stereo not given), the growth inhibition is -83.6% (inactive).
`O=C(c1nc2ccccc2[nH]1)N1CCN(c2ccccc2)CC1`: the growth inhibition was 5.55% (inactive).
Regarding `O=C(O)c1ccc(CS(=O)c2ccccc2)c([N+](=O)[O-])c1` (stereo not given), the growth inhibition was 14.4% (inactive).
Still for that read-out and setting: the same measure for `Nc1ccc2ccccc2c1[N+](=O)[O-]`: 17.5% (inactive); for `O/N=C1/CCCCC1NO` (stereo not given): 15.7% (inactive).
The same measure, in the same setting: the same measure for `N#CCCOC1C(OCCC#N)C(OCCC#N)C(OCCC#N)C(OCCC#N)C1OCCC#N` (stereo not given): 17.7% (inactive); for `COC1=C(c2c[nH]c3ccc(CC=C(C)C)cc23)C(=O)C(OC)=C(c2c[nH]c3ccc(CC=C(C)C)cc23)C1=O`: 19.4% (inactive).
The same measure, in the same setting: then `CCCCCCC#CC(=O)OCCCC`, with -20% (inactive); and `CCc1ccc2c(c1)C(C)(CC)CCC2C` (stereo not given), with -43% (inactive); and `CCCCCCCCC(C)(C)O`, with 3.05% (inactive).
